Rows were chosen to be rich in hits. Some 3.7% of all compounds tested hit in one or more screens of this group.
MazEF act: increases E. coli MazEF RNase cleavage of RNA; P0AE70; FAM/BHQ RNA-DNA oligo cleavage fluorescence, 5 h; activation, % at 20 µM; hit rate 0.32% among 350,000; in the data active = activation above about 50%
Target sequence (P0AE70 whole entry, looked up): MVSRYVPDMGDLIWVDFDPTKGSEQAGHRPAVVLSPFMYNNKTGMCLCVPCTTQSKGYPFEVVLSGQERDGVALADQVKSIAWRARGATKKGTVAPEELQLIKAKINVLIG
Anthrax LF inh2: blocks Bacillus anthracis lethal factor protease; hit rate 0.12% among 360,000; multiplex microsphere protease cleavage assay, LF; inhibition, % at 10 µM; P15917; also: plate controls were buffer without enzyme for full effect and enzyme alone for no effect
Autofluor counter: flagged as autofluorescent in microsphere protease counterscreen; hit rate 3.1% among 360,000; fluorescence intensity (concentration not given with the values); AID 624483; compound autofluorescence counterscreen, microsphere flow cytometry; active compounds read high; in the data active = fluorescence intensity above about 16000; inconclusive = no clear call, values can overlap the other calls
BoNT-A LC inh2: BoNT A light chain protease inhibition; multiplex microsphere protease substrate cleavage, flow cytometry; inhibition, % at 10 µM; hit rate 0.17% among 360,000; also: plate controls were buffer without enzyme for full effect and enzyme alone for no effect
BoNT-F LC inh: BoNT F light chain protease inhibition | inhibition, % at 10 µM | AID 588497 | Multiplex microsphere protease cleavage assay, flow cytometry | hit rate 0.22% among 360,000; in the data active = inhibition above about 35%, passing the limit was not always enough; inconclusive = no clear call, values can overlap the other calls; also: plate controls were buffer without enzyme for full effect and enzyme alone for no effect
Starred values were filed as active, the others as inactive; ? = inconclusive; · = not tested or not shown; + = active, no number. Rule as the data show it, unless noted: active = inhibition above about 30%; inconclusive = no clear call, values can overlap the other calls; inactive = below that.

SMILES	MazEF act	Anthrax LF inh2	Autofluor counter	BoNT-A LC inh2	BoNT-F LC inh
COc1ncnc2c1ncn2CCCNC1CCN(Cc2ccccc2)CC1	-2	-2	3838	0	-1
Oc1c(C=C2N=c3ccccc3=N2)sc(=S)n1-c1ccc(F)cc1	19	34*	2517	54*	19
CC1CCCCN1C(=O)C1CCN(c2nc(-c3ccccc3)nc3c2CCC3)CC1 (stereo not given)	4	0	4002	0	2
O=C(NCCCN1CCOCC1)c1ccc2c(c1)N(Cc1c(F)cccc1Cl)C(=O)c1ccccc1S2	-8	-3	5768	-1	-6
N#CCCCCn1c(-c2cncs2)nc2ccccc21	6	1	3880	1	6
O=C(CC(Nc1ccccc1)C(=O)O)c1ccccc1 (stereo not given)	12	1	3527	1	42*
N#Cc1ccc(-c2cccnc2)nc1SCC(=O)c1ccccc1	+	·	·	·	·
COc1ccc2c(c1)CCc1c(C(=O)NCc3ccco3)noc1-2	-1	-4	24173*	?	-3
O=C(NC1CC1)c1cccc(Nc2ccc(-c3ccc4c(c3)OCCO4)nn2)c1	-2	-3	21941*	4	3
COc1ccc(OCCN2CCC(C(=O)NC(c3ccc(Cl)cc3)c3ncccc3C)CC2)cc1 (stereo not given)	·	-3	3884	-1	-5
NC(=O)c1cnn2c(C(F)(F)F)cc(-c3ccc(F)cc3)nc12	7	-1	22634*	-2	-2
Cc1ccc(C(=O)COC(=O)COc2ccccc2C)cc1	-6	0	6252	-2	6
COc1ccc2[nH]c(=O)c(CN(CCO)C(=O)c3cccs3)cc2c1	-7	0	22556*	1	2
O=C1CCCC2=C1C(c1ccc(Cl)cc1)n1c(s/c(=C\c3ccc4ccncc4c3)c1=O)=N2 (stereo not given)	-44	22	3020	37*	17
O=C(CSc1nnc(-c2ccco2)o1)c1ccc(F)c(F)c1	15	1	21701*	-2	1
Cc1nc(C)c(C(=O)Nc2ccccc2-c2ccccc2)o1	-9	-1	23592*	0	1
Oc1ccc(Cl)cc1CNCC1CCCO1 (stereo not given)	-2	-2	20694*	-4	-7
CCn1cc(/C=C(\NC(=O)c2ccccc2)C(=O)NCCN2CCOCC2)c2ccccc21	5	2	3706	0	-1
C[C@H](CO)N1C[C@H](C)[C@@H](CN(C)S(=O)(=O)c2ccccc2C#N)OCc2cnnn2CCCC1=O	-1	0	3479	0	0
CCC(=O)c1cn(CC(=O)Nc2ccccc2Cl)c2ccccc12	54*	4	4205	-3	?
COc1ccc(-n2nnnc2SCC(=O)Nc2nnn(C)n2)cc1	7	-2	22244*	2	0
CCCc1ccc(-c2csc(NC(=O)C3=COCCO3)n2)cc1	1	-2	3527	0	6
COc1ccc(S(=O)(=O)NNC(=O)Nc2ccc(F)cc2)cc1	4	·	·	·	·
Cn1c(C(=O)NCc2ccc3c(c2)OCO3)cc2sccc21	4	-1	17632*	-3	-5
COc1cc(-c2nc3cnccc3n2C)cc(OC)c1OC	0	-2	4496	-2	?
SMILES	MazEF act	Anthrax LF inh2	Autofluor counter	BoNT-A LC inh2	BoNT-F LC inh
O=C(Cn1nc(C(F)(F)F)c2c1CCCC2)Nc1ccc2c(c1)OCO2	-2	-4	21133*	-1	-4
CCc1ccc(-c2n[nH]nc2C2=CC(=O)C[C@H](c3ccc(F)cc3)C2)cc1	0	-5	3484	0	-6
Cc1cc(C(C)(C)C)cc(C)c1COC(=O)C1CCC(=O)N1 (stereo not given)	1	1	4460	-1	-1
COc1ccc(C2=NOC(C(=O)NCc3ccco3)C2)cc1 (stereo not given)	1	-14	20757*	8	9
Cc1cccc(NS(=O)(=O)c2cn(C)c(=O)n(C)c2=O)c1C	0	0	5718	-1	-2
O=C(Nc1ccc2c(c1)OCCO2)C1c2ccccc2OCC(=O)N1Cc1cccnc1 (stereo not given)	·	3	5834	0	1
C1=NN(c2ccccc2)C=NN1c1ccccc1	-11	-3	3952	0	0
O=C(CN1CCCCCC1)N1c2ccccc2C=Cc2ccccc21	-6	1	19591*	?	2
COc1cccc(CN2CCN(Cc3cccc(F)c3)CC2)c1	-18	3	3451	-2	24
Cc1ccc(Oc2ncc(CN3CCOCC3)s2)cc1	-1	-3	5694	0	5
